Test results: the supplement of paper PMC11732987, “Enantioselective OTUD7B fragment discovery through chemoproteomics screening and high-throughput optimisation” (Communications Chemistry, 2025)

Columns and labels:
Experiment in all cases: log2 ratio of Biotin-Ahx-Ub-VS probe labelling (fragment/DMSO); higher = less target engagement (more negative = stronger competition), active = hit call of the paper (q ≤ 0.05, log2 ratio ≤ -1)
Conditions in all cases: compound concentration: 200 uM; treatment time: 3 h
[1] = target: USP34 (UniProt Q70CQ2)
USP34, sequence (Q70CQ2 whole entry, the tested form may be a part): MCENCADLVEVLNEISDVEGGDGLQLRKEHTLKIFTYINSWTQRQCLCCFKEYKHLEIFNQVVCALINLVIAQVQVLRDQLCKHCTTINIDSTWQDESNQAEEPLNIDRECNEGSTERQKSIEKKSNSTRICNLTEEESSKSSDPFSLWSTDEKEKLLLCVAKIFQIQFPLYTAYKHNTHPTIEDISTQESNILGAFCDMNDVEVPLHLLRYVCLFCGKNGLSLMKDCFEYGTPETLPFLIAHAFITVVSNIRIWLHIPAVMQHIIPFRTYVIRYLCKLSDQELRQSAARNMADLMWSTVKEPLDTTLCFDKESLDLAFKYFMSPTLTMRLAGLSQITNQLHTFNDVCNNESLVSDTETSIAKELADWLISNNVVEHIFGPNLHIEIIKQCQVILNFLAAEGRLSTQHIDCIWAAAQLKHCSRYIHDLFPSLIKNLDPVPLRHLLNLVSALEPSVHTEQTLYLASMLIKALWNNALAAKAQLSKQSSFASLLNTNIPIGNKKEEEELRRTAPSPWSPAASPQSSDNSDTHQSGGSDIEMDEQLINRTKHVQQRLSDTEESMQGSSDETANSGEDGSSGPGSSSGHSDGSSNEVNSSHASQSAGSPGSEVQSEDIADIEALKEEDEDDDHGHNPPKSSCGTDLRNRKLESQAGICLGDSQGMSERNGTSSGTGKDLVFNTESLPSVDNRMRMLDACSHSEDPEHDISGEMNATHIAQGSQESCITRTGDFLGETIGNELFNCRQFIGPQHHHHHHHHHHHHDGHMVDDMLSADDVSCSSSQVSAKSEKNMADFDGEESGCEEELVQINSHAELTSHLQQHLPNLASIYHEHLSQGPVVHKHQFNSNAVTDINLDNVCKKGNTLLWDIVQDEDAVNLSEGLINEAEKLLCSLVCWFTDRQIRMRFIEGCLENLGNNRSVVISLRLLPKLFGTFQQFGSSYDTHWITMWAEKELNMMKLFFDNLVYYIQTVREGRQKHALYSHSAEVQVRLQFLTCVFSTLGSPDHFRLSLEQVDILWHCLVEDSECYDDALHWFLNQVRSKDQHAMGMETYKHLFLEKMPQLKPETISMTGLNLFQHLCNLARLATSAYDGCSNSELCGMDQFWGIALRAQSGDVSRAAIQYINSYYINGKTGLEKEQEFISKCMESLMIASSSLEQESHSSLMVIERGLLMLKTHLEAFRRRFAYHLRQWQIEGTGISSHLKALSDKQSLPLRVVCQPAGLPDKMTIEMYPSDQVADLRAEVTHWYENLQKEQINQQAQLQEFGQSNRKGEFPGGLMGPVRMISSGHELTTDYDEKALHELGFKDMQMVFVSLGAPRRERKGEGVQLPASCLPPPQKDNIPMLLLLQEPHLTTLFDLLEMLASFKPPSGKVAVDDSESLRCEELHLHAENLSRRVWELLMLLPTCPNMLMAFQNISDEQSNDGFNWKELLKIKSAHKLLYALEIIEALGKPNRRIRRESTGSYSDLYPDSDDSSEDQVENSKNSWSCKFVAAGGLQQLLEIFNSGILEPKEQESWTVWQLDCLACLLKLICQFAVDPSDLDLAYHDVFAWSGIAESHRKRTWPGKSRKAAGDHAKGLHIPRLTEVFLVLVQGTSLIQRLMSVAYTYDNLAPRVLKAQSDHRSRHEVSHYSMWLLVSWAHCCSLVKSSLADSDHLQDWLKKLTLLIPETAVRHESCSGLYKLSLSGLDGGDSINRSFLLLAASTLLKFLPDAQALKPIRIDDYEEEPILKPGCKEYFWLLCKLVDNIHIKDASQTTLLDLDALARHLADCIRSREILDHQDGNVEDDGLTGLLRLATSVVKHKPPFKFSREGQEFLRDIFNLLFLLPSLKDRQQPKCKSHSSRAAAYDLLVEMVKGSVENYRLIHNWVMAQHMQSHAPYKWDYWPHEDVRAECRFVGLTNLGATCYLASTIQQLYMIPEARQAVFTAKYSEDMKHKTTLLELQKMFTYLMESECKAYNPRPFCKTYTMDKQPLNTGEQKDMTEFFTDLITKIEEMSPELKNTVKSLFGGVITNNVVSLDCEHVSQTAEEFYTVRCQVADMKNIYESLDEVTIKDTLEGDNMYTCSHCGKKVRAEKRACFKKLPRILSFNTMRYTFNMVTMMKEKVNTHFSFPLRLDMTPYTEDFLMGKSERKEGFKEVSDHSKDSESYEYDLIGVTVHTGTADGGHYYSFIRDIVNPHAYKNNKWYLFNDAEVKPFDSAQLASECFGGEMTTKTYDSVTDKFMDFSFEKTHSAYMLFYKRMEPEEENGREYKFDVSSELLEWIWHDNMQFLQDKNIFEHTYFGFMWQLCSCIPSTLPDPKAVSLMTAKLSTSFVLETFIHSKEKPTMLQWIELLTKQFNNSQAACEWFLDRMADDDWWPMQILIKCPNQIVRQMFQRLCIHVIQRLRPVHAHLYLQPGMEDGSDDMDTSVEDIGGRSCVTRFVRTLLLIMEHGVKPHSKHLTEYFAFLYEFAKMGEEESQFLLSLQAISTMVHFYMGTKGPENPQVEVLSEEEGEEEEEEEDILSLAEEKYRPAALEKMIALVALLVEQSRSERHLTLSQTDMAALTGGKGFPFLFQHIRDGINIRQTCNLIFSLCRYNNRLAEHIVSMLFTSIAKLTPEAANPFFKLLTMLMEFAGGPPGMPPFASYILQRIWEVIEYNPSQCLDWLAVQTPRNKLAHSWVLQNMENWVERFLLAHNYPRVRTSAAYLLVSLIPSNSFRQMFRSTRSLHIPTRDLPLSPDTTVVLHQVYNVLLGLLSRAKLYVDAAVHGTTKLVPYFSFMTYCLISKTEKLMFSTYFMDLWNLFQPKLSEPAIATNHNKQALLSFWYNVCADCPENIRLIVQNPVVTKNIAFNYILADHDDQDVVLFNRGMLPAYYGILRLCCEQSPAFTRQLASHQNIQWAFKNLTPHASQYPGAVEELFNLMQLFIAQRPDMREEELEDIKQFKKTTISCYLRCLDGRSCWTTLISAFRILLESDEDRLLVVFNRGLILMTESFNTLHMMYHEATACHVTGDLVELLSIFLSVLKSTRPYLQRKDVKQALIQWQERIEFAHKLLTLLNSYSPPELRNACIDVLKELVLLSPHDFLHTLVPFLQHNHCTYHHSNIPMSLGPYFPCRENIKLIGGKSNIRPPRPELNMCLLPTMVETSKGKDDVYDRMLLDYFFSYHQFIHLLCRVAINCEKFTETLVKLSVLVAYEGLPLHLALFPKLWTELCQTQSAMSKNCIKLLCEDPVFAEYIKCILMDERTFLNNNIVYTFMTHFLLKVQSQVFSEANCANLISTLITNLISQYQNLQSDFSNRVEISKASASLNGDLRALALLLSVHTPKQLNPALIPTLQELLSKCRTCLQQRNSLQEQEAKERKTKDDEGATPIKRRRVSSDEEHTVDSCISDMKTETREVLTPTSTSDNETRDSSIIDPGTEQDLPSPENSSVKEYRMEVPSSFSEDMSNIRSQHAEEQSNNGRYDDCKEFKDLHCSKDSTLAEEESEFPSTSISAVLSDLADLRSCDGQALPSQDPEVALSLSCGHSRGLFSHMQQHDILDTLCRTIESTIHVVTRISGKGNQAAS
Summary of the method: (§1)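 Triplicate samples of HEK293T lysate, 495 µg each, received fragment at 200 µM or vehicle for 3 h, followed by Biotin-Ahx-Ub-VS (0.5 µM final) for 1 h. After NeutrAvidin enrichment of labelled DUBs and LysC/trypsin digestion, peptides were run by diaPASEF LC-MS/MS. The values are average log2 fragment/vehicle ratios from global-median-normalised Spectronaut label-free quantities, tested by unpaired t-test on proteins having ≥2 unique peptides.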

[2] = target: T1, USP36 (UniProt Q9P275)
T1 sequence (whole entry): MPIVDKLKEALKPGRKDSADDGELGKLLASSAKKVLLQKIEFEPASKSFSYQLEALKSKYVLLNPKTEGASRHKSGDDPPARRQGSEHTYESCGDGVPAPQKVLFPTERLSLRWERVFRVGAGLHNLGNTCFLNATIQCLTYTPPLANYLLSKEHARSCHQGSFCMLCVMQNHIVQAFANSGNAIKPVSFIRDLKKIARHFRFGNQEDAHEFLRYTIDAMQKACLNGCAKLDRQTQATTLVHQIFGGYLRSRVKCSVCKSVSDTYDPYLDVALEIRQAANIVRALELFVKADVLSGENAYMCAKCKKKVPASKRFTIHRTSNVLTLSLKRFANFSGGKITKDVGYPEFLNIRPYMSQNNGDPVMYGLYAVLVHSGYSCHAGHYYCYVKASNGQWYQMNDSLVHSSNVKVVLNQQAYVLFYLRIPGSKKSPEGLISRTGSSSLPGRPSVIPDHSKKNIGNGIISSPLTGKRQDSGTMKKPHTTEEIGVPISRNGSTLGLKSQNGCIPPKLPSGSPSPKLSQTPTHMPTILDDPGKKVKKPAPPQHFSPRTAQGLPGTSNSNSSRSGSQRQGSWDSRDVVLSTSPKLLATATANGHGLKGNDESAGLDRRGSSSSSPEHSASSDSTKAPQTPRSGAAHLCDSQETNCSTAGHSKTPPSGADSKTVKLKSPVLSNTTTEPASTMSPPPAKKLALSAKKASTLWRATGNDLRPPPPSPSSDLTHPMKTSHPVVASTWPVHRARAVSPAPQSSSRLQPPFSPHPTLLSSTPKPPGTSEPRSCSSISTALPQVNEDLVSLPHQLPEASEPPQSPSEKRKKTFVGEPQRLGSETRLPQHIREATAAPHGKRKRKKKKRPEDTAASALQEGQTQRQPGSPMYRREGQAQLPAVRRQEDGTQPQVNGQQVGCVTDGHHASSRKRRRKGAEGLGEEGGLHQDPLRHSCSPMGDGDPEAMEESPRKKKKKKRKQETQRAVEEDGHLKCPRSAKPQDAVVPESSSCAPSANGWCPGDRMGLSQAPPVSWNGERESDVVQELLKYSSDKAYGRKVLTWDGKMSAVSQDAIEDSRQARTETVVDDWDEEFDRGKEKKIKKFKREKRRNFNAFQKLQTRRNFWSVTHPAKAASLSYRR
Summary of the method: as §1

[3] = target: T2, USP38 (UniProt Q8NB14)
T2 sequence (whole entry): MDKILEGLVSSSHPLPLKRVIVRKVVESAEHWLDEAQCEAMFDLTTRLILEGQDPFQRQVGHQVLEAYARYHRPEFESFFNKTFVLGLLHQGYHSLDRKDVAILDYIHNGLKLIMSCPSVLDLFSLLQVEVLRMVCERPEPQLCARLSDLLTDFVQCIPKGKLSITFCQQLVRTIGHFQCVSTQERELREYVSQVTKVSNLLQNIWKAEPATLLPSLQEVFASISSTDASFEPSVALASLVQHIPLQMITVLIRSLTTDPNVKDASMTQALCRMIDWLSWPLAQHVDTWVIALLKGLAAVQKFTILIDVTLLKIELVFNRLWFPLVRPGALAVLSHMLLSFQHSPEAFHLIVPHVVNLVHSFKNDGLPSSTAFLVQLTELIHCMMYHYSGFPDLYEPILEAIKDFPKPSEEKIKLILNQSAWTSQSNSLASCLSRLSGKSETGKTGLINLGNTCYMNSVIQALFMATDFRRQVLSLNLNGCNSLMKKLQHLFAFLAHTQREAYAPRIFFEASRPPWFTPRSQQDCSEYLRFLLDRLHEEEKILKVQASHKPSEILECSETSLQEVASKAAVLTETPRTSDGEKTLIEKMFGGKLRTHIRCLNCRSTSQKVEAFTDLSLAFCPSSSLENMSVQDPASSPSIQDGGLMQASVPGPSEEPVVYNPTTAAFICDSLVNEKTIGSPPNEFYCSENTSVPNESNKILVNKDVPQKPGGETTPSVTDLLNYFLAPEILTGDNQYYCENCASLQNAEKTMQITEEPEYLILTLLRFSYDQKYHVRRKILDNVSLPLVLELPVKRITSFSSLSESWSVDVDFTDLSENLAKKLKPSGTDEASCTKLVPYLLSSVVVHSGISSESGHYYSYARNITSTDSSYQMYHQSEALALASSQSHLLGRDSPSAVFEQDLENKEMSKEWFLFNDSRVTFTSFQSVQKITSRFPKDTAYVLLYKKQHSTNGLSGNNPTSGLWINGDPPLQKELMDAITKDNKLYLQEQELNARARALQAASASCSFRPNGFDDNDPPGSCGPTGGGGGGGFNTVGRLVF
Summary of the method: as §1

[4] = target: T3, USP39 (UniProt Q53GS9)
T3 sequence (whole entry): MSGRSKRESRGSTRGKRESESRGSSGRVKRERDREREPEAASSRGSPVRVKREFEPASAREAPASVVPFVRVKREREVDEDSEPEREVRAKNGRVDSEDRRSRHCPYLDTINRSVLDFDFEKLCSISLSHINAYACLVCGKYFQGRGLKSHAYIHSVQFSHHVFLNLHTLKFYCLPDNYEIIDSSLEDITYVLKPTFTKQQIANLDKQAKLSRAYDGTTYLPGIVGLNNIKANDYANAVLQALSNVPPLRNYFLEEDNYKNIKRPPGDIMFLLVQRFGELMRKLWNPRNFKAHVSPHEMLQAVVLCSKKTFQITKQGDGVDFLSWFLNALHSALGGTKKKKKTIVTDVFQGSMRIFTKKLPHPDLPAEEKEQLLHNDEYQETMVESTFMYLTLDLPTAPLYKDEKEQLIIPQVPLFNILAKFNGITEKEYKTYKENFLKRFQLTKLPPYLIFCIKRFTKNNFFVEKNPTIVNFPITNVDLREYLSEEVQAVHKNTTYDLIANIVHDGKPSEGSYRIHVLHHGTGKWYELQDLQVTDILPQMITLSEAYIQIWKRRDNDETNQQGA
Summary of the method: as §1

[5] = target: T4, USP4 (UniProt Q13107)
T4 sequence (whole entry): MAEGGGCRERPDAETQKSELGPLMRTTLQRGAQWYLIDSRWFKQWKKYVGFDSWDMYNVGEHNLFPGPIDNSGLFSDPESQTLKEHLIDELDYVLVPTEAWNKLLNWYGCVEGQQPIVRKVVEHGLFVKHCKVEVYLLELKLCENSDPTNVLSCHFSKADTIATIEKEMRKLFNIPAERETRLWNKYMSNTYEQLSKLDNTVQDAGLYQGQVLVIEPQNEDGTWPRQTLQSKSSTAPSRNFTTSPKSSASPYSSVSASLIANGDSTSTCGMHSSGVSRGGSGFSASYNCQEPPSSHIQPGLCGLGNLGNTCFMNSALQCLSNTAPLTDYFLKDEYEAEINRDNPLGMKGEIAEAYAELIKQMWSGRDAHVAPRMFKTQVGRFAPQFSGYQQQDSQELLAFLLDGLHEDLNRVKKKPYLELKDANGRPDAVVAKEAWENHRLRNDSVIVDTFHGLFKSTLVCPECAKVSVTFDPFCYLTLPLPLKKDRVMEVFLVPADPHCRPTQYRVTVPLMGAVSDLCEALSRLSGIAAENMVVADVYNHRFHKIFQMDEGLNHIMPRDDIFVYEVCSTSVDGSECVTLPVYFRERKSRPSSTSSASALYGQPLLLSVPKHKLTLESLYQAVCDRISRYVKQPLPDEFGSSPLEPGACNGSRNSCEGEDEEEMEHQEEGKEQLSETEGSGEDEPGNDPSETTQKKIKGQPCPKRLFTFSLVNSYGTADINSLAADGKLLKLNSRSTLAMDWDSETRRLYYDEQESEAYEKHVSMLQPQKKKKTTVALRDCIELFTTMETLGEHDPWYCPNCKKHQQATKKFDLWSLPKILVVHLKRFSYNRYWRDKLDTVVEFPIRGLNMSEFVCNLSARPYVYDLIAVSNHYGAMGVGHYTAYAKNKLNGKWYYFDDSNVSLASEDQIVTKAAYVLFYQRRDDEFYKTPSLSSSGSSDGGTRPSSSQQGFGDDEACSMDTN
Summary of the method: as §1

Measured: log2 ratio of Biotin-Ahx-Ub-VS probe labelling

Cl.O=C(CCl)NC1(c2ncccn2)CCC1
inactive: [1] 0.0452 | [2] 0.109 | [3] 0.0726 | [4] 0.133 | [5] 0.0299
